For eight compounds, growth results are on record in PubChem BioAssay (NCI).

Some test systems named below: NCI-H226 lung; NCI-H322M lung; HOP-62 NSCLC; NCI-H460 lung; HOP-92 NSCLC; NCI-H522 lung; A549/ATCC NSCLC; 786-0 renal; COLO 205 colon; DU-145 prostate; K-562 leukemia; MALME-3M melanoma; MDA-MB-231 breast; RXF 393 renal; SF-268 CNS; SF-295 CNS; SF-539 CNS; UACC-257 melanoma; M14 melanoma.
Holding throughout (assay): NCI-60 one-dose screen, 48 h (100 = growth as untreated, 0 = no growth, -100 = all killed)
Conditions in all cases: 10 µM unless noted

The panel holds about 83,000 compounds, 20% with a hit somewhere; the sample as a whole holds those more often.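 Cells were grown in 96-well plates and exposed to the test compound at a single concentration for 48 hours; results are reported as percent growth, with values below 10 considered active.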 Unmarked numbers belong to inactive results. Activity calls are given as the source filed them.

`Ic1ccc(Nc2nc3nonc3nc2Nc2ccc(I)cc2)cc1`: the growth in the assay on NCI-H226 lung is 0.546% (active); with NCI-H322M lung it was 10.9%; in the assay on HOP-62 NSCLC, -18.3% (active); in the assay with NCI-H460 lung, 3.11% (active); in the assay with HOP-92 NSCLC it was -16.4% (active); in the assay on NCI-H522 lung, -20.2% (active). For the same compound, the growth was 4.13% (active) in the assay with A549/ATCC NSCLC; 8.27% (active) in the assay with 786-0 renal; -62.7% (active) in the assay on COLO 205 colon; 22.7% in the assay with DU-145 prostate; 4.38% (active) in the assay on K-562 leukemia; -17.9% (active) in the assay on MALME-3M melanoma. The growth in the assay on MDA-MB-231 breast is -5.93% (active); with RXF 393 renal, -0.305% (active); in the assay with SF-268 CNS, 20.8%; in the assay with SF-295 CNS, -47.6% (active); in the assay on SF-539 CNS, 17%; in the assay on UACC-257 melanoma, -29.7% (active). Besides, the growth in the assay with M14 melanoma was 2.71% (active).

As to `CNCCCNc1nc2ccccc2c2c(=O)c3cc(Cl)ccc3sc12`, the growth with NCI-H226 lung is 101%; in the assay on NCI-H322M lung, 70.4%; in the assay with HOP-62 NSCLC, 60.5%; in the assay with NCI-H460 lung, -70.5% (active); in the assay on HOP-92 NSCLC it was 9.37% (active); with NCI-H522 lung it was 17.6%. In addition, the growth with A549/ATCC NSCLC was 17.8%; in the assay with 786-0 renal, 52.7%; in the assay with COLO 205 colon, -84.4% (active); in the assay on DU-145 prostate, -8.94% (active); in the assay with K-562 leukemia, -70.1% (active); in the assay on MALME-3M melanoma, 17.6%. Further, the growth in the assay with MDA-MB-231 breast is -58.8% (active); with RXF 393 renal, 61.1%; with SF-268 CNS, 53.8%; in the assay with SF-295 CNS, 62.6%; in the assay with SF-539 CNS it was 70.8%; with UACC-257 melanoma, 92.8%.

In the case of `O=C1C(Cl)=C(Nc2ccccc2)C(=O)c2ccccc21`, the growth with NCI-H226 lung is 95.5%; in the assay with NCI-H322M lung it was 92.5%; with HOP-62 NSCLC it was 101%; in the assay on NCI-H460 lung, 81.1%; in the assay on HOP-92 NSCLC, -94.4% (active); in the assay with NCI-H522 lung it was -86.2% (active). Besides, the growth with A549/ATCC NSCLC is 90.8%; in the assay with 786-0 renal it was 31.9%; with COLO 205 colon, 14%; with DU-145 prostate, 87.3%; in the assay on K-562 leukemia, -14.8% (active); with MALME-3M melanoma, -79.5% (active). In addition, the growth with MDA-MB-231 breast is -67.5% (active); with RXF 393 renal it was -89.3% (active); with SF-268 CNS, -45.7% (active); in the assay on SF-295 CNS, 90%; in the assay on SF-539 CNS, 44.9%; in the assay on UACC-257 melanoma, -79% (active). The growth in the assay on M14 melanoma was -69.4% (active).

For the compound `CC/C(=C(\c1ccc(Cl)cc1)c1ccc(OCCN2CCCCC2)cc1)c1ccc(O)cc1`, the growth is 78.6% with NCI-H226 lung; 70.1% in the assay on NCI-H322M lung; -9.16% (active) with HOP-62 NSCLC; -34.5% (active) with NCI-H460 lung; 49.9% in the assay with HOP-92 NSCLC; 58.1% with NCI-H522 lung. In addition, the growth is 32.5% in the assay with A549/ATCC NSCLC; -54.9% (active) in the assay with 786-0 renal; -73.5% (active) in the assay on COLO 205 colon; 39.7% with DU-145 prostate; -28.4% (active) in the assay with K-562 leukemia; -38.1% (active) in the assay with MALME-3M melanoma. Also, the growth in the assay with MDA-MB-231 breast was 26.5%; in the assay with RXF 393 renal, -6.93% (active); with SF-268 CNS, 53%; with SF-295 CNS, 54.6%; with SF-539 CNS, 50%; in the assay with UACC-257 melanoma, -22.1% (active).

`N#Cc1c(-c2ccccc2)nc2c(c(-c3ccc(Cl)cc3)nn2-c2ccccc2)c1-c1ccc([N+](=O)[O-])cc1`: the growth was 94.7% in the assay on NCI-H226 lung; 97% in the assay with NCI-H322M lung; 94.7% in the assay with HOP-62 NSCLC; 103% with NCI-H460 lung; 103% in the assay on HOP-92 NSCLC; 91.7% in the assay with NCI-H522 lung. Besides, the growth in the assay with A549/ATCC NSCLC is 100%; with 786-0 renal, 110%; in the assay on COLO 205 colon, 110%; in the assay on DU-145 prostate, 101%; with K-562 leukemia it was 101%; with MALME-3M melanoma, 101%. In addition, the growth in the assay with MDA-MB-231 breast is 102%; with RXF 393 renal, 109%; in the assay with SF-268 CNS, 98.6%; in the assay with SF-295 CNS, 98.7%; with SF-539 CNS, 95.9%; in the assay with UACC-257 melanoma, 96.2%. In the assay on M14 melanoma, the growth is 97.9%.

`CN(C)CCCNC(=O)c1cncnc1Nc1ccc2c(ccn2Cc2cccc(F)c2)c1`: the growth was 99.4% with NCI-H226 lung; 98.6% with NCI-H322M lung; 99.9% in the assay with HOP-62 NSCLC; 95.5% in the assay with NCI-H460 lung; 78.3% in the assay on HOP-92 NSCLC; 98.2% in the assay with NCI-H522 lung. In addition, the growth is 84.9% in the assay with A549/ATCC NSCLC; 79.5% with 786-0 renal; 84.6% in the assay with COLO 205 colon; 97.8% in the assay with DU-145 prostate; 37.5% in the assay on K-562 leukemia; 81.9% in the assay on MALME-3M melanoma. In addition, the growth is 67.6% in the assay with MDA-MB-231 breast; 70.9% in the assay on RXF 393 renal; 85.6% in the assay on SF-268 CNS; 106% with SF-295 CNS; 83.7% with SF-539 CNS; 84.4% in the assay on UACC-257 melanoma. Moreover, the growth with M14 melanoma is 107%.

`NCCCNc1nc2ccccc2c2c(=O)c3cc(Cl)ccc3sc12`: the growth in the assay on NCI-H226 lung is 93.1%; in the assay on NCI-H322M lung, 39.5%; in the assay on HOP-62 NSCLC, -82.9% (active); with NCI-H460 lung, -83.8% (active); in the assay with HOP-92 NSCLC, -7.36% (active); with NCI-H522 lung, -83.6% (active). The growth was -18.4% (active) in the assay on A549/ATCC NSCLC; 2.76% (active) in the assay with 786-0 renal; -83.6% (active) in the assay on COLO 205 colon; -76.9% (active) in the assay with DU-145 prostate; -70.1% (active) in the assay with K-562 leukemia; -38.3% (active) in the assay on MALME-3M melanoma. Besides, the growth in the assay on MDA-MB-231 breast was -82.9% (active); in the assay on RXF 393 renal it was 47.1%; in the assay with SF-268 CNS it was 37.7%; in the assay with SF-295 CNS it was 4.81% (active); in the assay on SF-539 CNS, 55.7%; in the assay on UACC-257 melanoma, 74.9%. Besides, the growth in the assay on M14 melanoma is -48.2% (active).

For the compound `CS(=O)/C(C#N)=C\C=C\c1cccc(Cl)c1` (centres undefined), the growth with NCI-H226 lung is 36.1%; in the assay with HOP-62 NSCLC it was 17.1%; in the assay on NCI-H460 lung it was 3.71% (active); in the assay with HOP-92 NSCLC, -5.77% (active); in the assay with NCI-H522 lung, -9.88% (active); in the assay on A549/ATCC NSCLC, 20%. In addition, the growth in the assay on 786-0 renal is 19.2%; in the assay on COLO 205 colon it was -22% (active); in the assay on DU-145 prostate, 23.1%; with K-562 leukemia, 10.3%; in the assay on MALME-3M melanoma, 34.7%; with MDA-MB-231 breast it was 40.6%. The growth was 49.5% in the assay on RXF 393 renal; 17.2% in the assay on SF-268 CNS; 32.5% with SF-295 CNS; 17.7% in the assay on SF-539 CNS; 31.9% in the assay with UACC-257 melanoma; -3.44% (active) in the assay with M14 melanoma.
